# Screening data: PubChem, Broad Institute
# Statin myotox sup: suppression of simvastatin myotoxicity; C2C12 myotubes + simvastatin, ATP luminescence, 48 h; scaled: DMSO 0, geranylgeraniol control 100; rescue of ATP level, % at 7.49 µM; 330,000 compounds, 0.78% hits; AID 602340;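 active means mean ATP rescue above about 67%, or every replicate alone reaching that limit, limit read from the data, passing the limit was not always enough; inconclusive means no clear call, values can overlap the other calls; inactive means mean under the limit and some replicate under it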;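 further: myotubes were challenged with 10 µM simvastatin during compound exposure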
# MITF act: activators of MITF-driven TRPM1 promoter activity in SK-MEL-5 cells | 300,000 compounds, 0.75% hits | activation, % at 12.5 µM | SK-MEL-5 TRPM1-promoter luciferase, 24 h; % of positive control, neutral wells = 0;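 active means mean activation of at least 80% with every replicate also reaching 80%; inconclusive means mean reaches 80% but some replicate falls short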;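 further: 0% = neutral control wells and 100% = parthenolide positive control wells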
# esBAF inh: inhibitors of esBAF chromatin remodeling in mouse ES cells. Bmi1-luciferase knock-in reporter, 24 h; 100% = twice the neutral-well signal. reporter increase, % at 12.5 µM. 350,000 compounds, 2% hits. AID 602393; in the data active means activation above about 40%; inconclusive means no clear call, values can overlap the other calls;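 further: 0% = median of the plate's neutral control wells and 100% = double that signal; a rise in the Bmi1 reporter signal indicates esBAF inhibition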
# Wnt bcat act: activators of Wnt/beta-catenin signaling; 300,000 compounds, 1.2% hits; AID 743398; Wnt/beta-catenin reporter cell assay, activator, plate reader; activation, % at 9.35 µM; in the data active means activation above about 30%, passing the limit was not always enough; inconclusive means no clear call, values can overlap the other calls;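 further: 0% = neutral control wells and 100% = positive control wells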
# Ring1 derepress: de-represses Ring1 in mouse ESCs, confirming esBAF inhibition | shares compounds with esBAF inh | mouse ESC E14, Ring1 mRNA RT-qPCR fold change | fold change at 33 µM | 550 tested, under 10 active;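 active means Ring1 gene expression raised more than 2-fold over untreated cells in both replicates at either tested dose; inconclusive means only one replicate above 2-fold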;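 further: Ring1 transcript normalised to actin housekeeping signal by TaqMan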
# esBAF Fgf4 qPCR: confirmation of esBAF inhibitors: Fgf4 repression in mouse ESCs | shares compounds with esBAF inh | mouse ESC E14, Fgf4 mRNA qPCR fold change; hits give low values | Fgf4 expression fold change at 33 µM | 550 compounds, 4% hits | AID 743177;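 active means Fgf4 expression under 0.8 fold of control in both repeat measurements at one or both tested doses; inconclusive means under 0.8 fold in just a single repeat measurement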;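 further: Fgf4 transcript normalised to actin in duplex TaqMan qPCR; cells exposed to compound for 24 h before lysis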
# Bmi1 derepress: de-represses Bmi1 in mouse ESCs, confirming esBAF inhibition; shares compounds with esBAF inh; mouse ESE14 ES cells, Bmi1 mRNA qPCR fold; hits give high values; fold change at 33 µM; 550 tested, under 10 active;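 active means Bmi1 expression fold change above 6 at either tested concentration, seen in replicate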;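 further: higher fold means more Bmi1 de-repression and stronger esBAF inhibition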
# A549 cytotox: kills or reduces viability of A549 cells; 550 tested, under 10 active; shares compounds with esBAF inh; A549 cytotoxicity, plate reader; cell viability change % (negative = cytotoxic), % at 25 µM, hits read low; AID 743188; call rule not given here
# HepG2 cytotox SP: cytotoxicity in HepG2 cells. activity change, negative = inhibition, % at 25 µM. AID 743189. plate reader; hits give low values. shares compounds with esBAF inh. 550 compounds, 4% hits; in the data active means activity change below about -50%
# HEK293 cytotox SP: HEK293 cell cytotoxicity at single point; AID 743190; 550 compounds, 3% hits; shares compounds with esBAF inh; activity change, negative = inhibition, % at 25 µM, hits read low; plate reader; in the data active means activity change below about -38%, passing the limit was not always enough
# * = called active by the depositor; ? = inconclusive; nt = not tested or not shown. A selection: hits, their analogues and other compounds. The true share with any hit is near 3%.
SMILES,Statin myotox sup,MITF act,esBAF inh,Wnt bcat act,Ring1 derepress,esBAF Fgf4 qPCR,Bmi1 derepress,A549 cytotox,HepG2 cytotox SP,HEK293 cytotox SP
C[C@H]1CN([C@@H](C)CO)C(=O)c2cccc(NC(=O)c3cnccn3)c2O[C@@H]1CN(C)Cc1ccc2c(c1)OCO2,7,nt,-10,nt,nt,nt,nt,nt,nt,nt
C[C@@H]1CN([C@H](C)CO)C(=O)c2cc(NC(=O)c3ccncc3)ccc2O[C@@H](C)CCCCO[C@H]1CN(C)Cc1ccc(C(F)(F)F)cc1,45,nt,1,nt,nt,nt,nt,nt,nt,nt
Cc1cc(-c2nnc(-c3cccc(C(F)(F)F)c3)o2)no1,15,61,59*,19,1.2,0.85,1.6,3,-46,-9
Nc1ccc2c(c1)C(=O)c1ccc(N)cc1-2,10,32,76*,-2,1.2,0.94,1.7,0,-3,6
COc1cccc(Nc2cc(C)c3ccccc3n2)c1,-10,61,66*,13,1.1,0.88,1.8,-9,-44,-25
Nc1nc(CSC(=S)N2CCCCC2)nc(Nc2ccccc2)n1,nt,50,nt,?,nt,nt,nt,nt,nt,nt
O=C(Nc1nc(-c2ccc(-c3ccccc3)cc2)cs1)C1CCCO1 (centres undefined),16,21,22,nt,nt,nt,nt,nt,nt,nt
C[C@@H]1CN([C@@H](C)CO)C(=O)c2cccc(NC(=O)Nc3ccc4c(c3)OCO4)c2O[C@@H]1CN(C)S(=O)(=O)c1cn(C)cn1,-29,nt,4,nt,nt,nt,nt,nt,nt,nt
O=C(NC1CCCC1)c1cc(-c2ccc(Cl)c(Cl)c2)on1,-7,107*,64*,21,1,0.87,1.6,0,-31,1
O=C(Nc1ccc(F)cc1F)NC1CCCCCCC1,10,65,63*,14,1,0.83,1.8,-7,-51*,-16
O=C(C[C@@H]1C[C@@H]2c3cc(NC(=O)Nc4ccccc4)ccc3O[C@@H]2[C@H](CO)O1)NCC(F)(F)F,0,nt,-2,nt,nt,nt,nt,nt,nt,nt
CC(=O)c1cccc(OCc2cc(C(=O)NCCC3=CCCCC3)no2)c1,39,72,83*,?,1,1.1,0.94,-12,-19,-8
O=C(Nc1ccc(OCc2ccccc2)cc1)c1ccccc1,nt,50,nt,-6,nt,nt,nt,nt,nt,nt
CCCC(=O)N1CCN(c2nc3ccc(Br)cc3s2)CC1,-6,67,66*,0,0.96,0.89,1.4,-6,-14,-34
CC(C)Cc1ccc(-c2ccc3nccn3c2)cc1,3,nt,66*,15,1.2,?,2,-5,-17,0
CC(=O)Oc1ccc2cc(-c3ccccc3)c(=O)oc2c1,1,60,60*,15,1.3,0.89,1.6,-14,-7,3
c1ccc(Nc2nc(-c3ccncc3)cs2)cc1,-63,144*,59*,nt,1.4,1.1,3.5,-11,43,-8
COc1ccc2nc3ccccc3[n+]([O-])c2c1,6,26,72*,4,1.4,1.3,2.5,-6,-14,-11
Cc1cc(C)nc(NC(=O)c2cc3ccccc3o2)n1,-5,-3,-4,7,nt,nt,nt,nt,nt,nt
COc1ccc2c(CN(C)Cc3ccccc3)cc(=O)oc2c1,7,nt,57*,16,1.1,0.88,1.8,-13,-65*,-19
O=C1NC(=Nc2ccccc2)S/C1=C\c1cccn1-c1ccccc1,-74,21,67*,nt,2.6*,0.44*,11*,-10,14,-43
O=C(CCCc1ccccn1)c1ccc(-c2ccccc2)cc1,8,?,55*,-3,1.2,?,1.8,-5,-14,-6
C[C@@H]1CN([C@@H](C)CO)C(=O)c2cc(NC(=O)C3CC3)ccc2O[C@H]1CN(C)C(=O)Nc1ccccc1,3,nt,1,nt,nt,nt,nt,nt,nt,nt
Cc1noc(C)c1S(=O)(=O)N(C)C[C@H]1OCCCC[C@H](C)Oc2ccc(NC(=O)Nc3cccc4ccccc34)cc2C(=O)N([C@H](C)CO)C[C@@H]1C,nt,nt,-1,nt,nt,nt,nt,nt,nt,nt
CCN(c1ccccc1)S(=O)(=O)c1ccc2ccccc2c1,-34,-5,-6,0,nt,nt,nt,nt,nt,nt
SMILES,Statin myotox sup,MITF act,esBAF inh,Wnt bcat act,Ring1 derepress,esBAF Fgf4 qPCR,Bmi1 derepress,A549 cytotox,HepG2 cytotox SP,HEK293 cytotox SP
Cc1ccc(S(=O)(=O)Nc2ccc3c(c2)C(=O)N([C@@H](C)CO)C[C@H](C)[C@@H](CN(C)S(=O)(=O)c2cccs2)OCCCC[C@H](C)O3)cc1,nt,nt,3,nt,nt,nt,nt,nt,nt,nt
CCc1c(C(=O)OCc2ccccc2)[nH]c(C)c1C,2,59,53*,0,1,0.89,2.2,-5,-25,-6
Cc1cc(Cl)ccc1OCc1nnc(-c2ccccc2C)o1,-15,116*,99*,41*,0.89,0.93,1.4,-10,-24,4
O=C(Nc1cc2c(cc1Cl)OCCCO2)c1ccco1,nt,67,nt,nt,nt,nt,nt,nt,nt,nt
CC1(C)CNC(=O)c2sc(NC(=O)c3ccccc3)nc2C1,-31,91*,84*,0,1.1,1,1.5,-2,-26,-24
CC(=O)Nc1nc(-c2ccc(-c3ccccc3)cc2)cs1,3,nt,68*,40*,0.95,0.89,1.5,-12,-35,0
O=C(Nc1ccc(-c2cnco2)cc1)c1ccc(F)cc1F,-6,42,63*,39*,1.1*,0.97,0.78,-2,-42,2
C[C@H]1CN([C@@H](C)CO)C(=O)c2cc(NS(=O)(=O)c3cccs3)ccc2O[C@H]1CN(C)S(=O)(=O)c1cn(C)cn1,4,nt,1,nt,nt,nt,nt,nt,nt,nt
ClCCn1cnc2c(SCc3ccccc3)ncnc21,2,138*,59*,11,1.1,?,2.2,-39,-16,-53*
Clc1ccc(C=NN2CCCCCC2)c(Cl)c1,-3,21,39,16,nt,nt,nt,nt,nt,nt
C[C@@H]1CN([C@@H](C)CO)C(=O)c2cc(NC(=O)CCC(F)(F)F)ccc2O[C@@H](C)CCCCO[C@H]1CN(C)C,5,nt,-3,nt,nt,nt,nt,nt,nt,nt
C[C@@H]1CN([C@@H](C)CO)C(=O)c2cc(NC(=O)c3ccncc3)ccc2O[C@@H]1CN(C)C(=O)Nc1ccc2c(c1)OCO2,-13,nt,35,nt,nt,nt,nt,nt,nt,nt
COc1ccc(C(=O)N2CCC(n3nnc4cc(F)ccc43)CC2)cc1OC,nt,-6,nt,-1,nt,nt,nt,nt,nt,nt
C[C@@H]1CN([C@@H](C)CO)C(=O)c2cc(NC(=O)c3ccncc3)ccc2O[C@@H]1CN(C)S(=O)(=O)c1cccs1,27,nt,0,nt,nt,nt,nt,nt,nt,nt
